Measured values reported in PubChem BioAssay AID1498 (National Center for Advancing Translational Sciences (NCATS), 2009).
Records with an inconclusive call do not appear. Active and inactive are the calls of the source. Calls follow the shape of the full dose curve.

Test: Confirmation Concentration-Response Assay for Modulators of Lamin A Splicing
Conditions: RFP activity: RFP channel at top concentration, at 46.1 µM; ratio activity: GFP/RFP ratio at top concentration, at 46.1 µM
How it was run: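 Splicing correction read as ratio of GFP (500-530 nm) to DsRed2 (575-640 nm) object intensity by Acumen cytometry, after 48 h compound treatment of stable HeLa reporter cells (600/well) in 2% FBS medium.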

Row | Structure (SMILES) | RFP activity [%] | outcome | ratio activity [%]
1 | Cc1cc(/C=N/n2cnnc2)c(C)n1-c1cccc(C(=O)O)c1 | -18.9 | inactive | -3.02
2 | Cn1c(Sc2ccccc2Cl)c(C=O)c2ccccc21 | -2.07 | inactive | 0.328
3 | COc1ccc(O)c(/C=N/NC(=O)c2ccc(OCc3cccc(Br)c3)cc2)c1 | -32.5 | inactive | -5.52
4 | CC1=NS(=O)(=O)c2cc(Cl)ccc2N1 | -10.7 | inactive | -9.16
5 | Cc1cc(Nc2ccccc2)nc2cc(O)ccc12 | 11.6 | inactive | -18.8
